According to PubChem BioAssay (NCI):
This is part of a sample that, as a whole, favours compounds with a hit. Of some 79,000 tested, about 15% had one in any assay. The source made the active and inactive calls. No stated cut-off is given here; in the data, active means growth inhibition above about 70%; inactive means the rest.

Assay: NCI Yeast Anticancer Drug Screen. Data for the CLN2oe strain (AID 163);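 further: 0% = growth of vehicle-only control cultures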
Conditions: S. cerevisiae CLN2oe strain, stronger effect = higher value
Method: Growth inhibition of yeast strains with defined genetic alterations is measured as a screen for potential anti-cancer activity. Selected strains with alterations in DNA damage repair or cell cycle control were exposed to compounds and growth inhibition was measured relative to vehicle treated controls. The strain used in this assay is CLN2oe

Measured: growth inhibition

O=Cc1cccc2ccc3ccccc3c12
active: at 100.0 µM 88%
inactive: at 1.2 µM -1% | at 3.7 µM 0% | at 11.0 µM 9% | at 33.0 µM 15%

CCCCCCCCCCCC1=C(O)C(=O)C=C(O)C1=O
inactive: at 1.2 µM -7% | at 3.7 µM -17% | at 11.0 µM 63%
active: at 33.0 µM 93% | at 100.0 µM 91%

CO[C@H]1C[C@](C)(O)Cc2cc3c(c(O)c21)C(=O)c1c(O)cc2c(c1C3=O)O[C@@H]1O[C@@]2(C)[C@H](O)[C@@H](N(C)C)[C@@H]1O
inactive: at 1.2 µM -11% | at 3.7 µM -29% | at 11.0 µM -8% | at 33.0 µM -14% | at 100.0 µM -33%

O=C1C(Nc2ccccc2)=C(Oc2ccccc2)C(=O)c2ccccc21
inactive: at 1.2 µM -6% | at 3.7 µM -2% | at 11.0 µM 1% | at 33.0 µM -1% | at 100.0 µM -4%

Fc1ccc(NC(=S)SCc2ccc(Cl)c(Cl)c2)cc1F
inactive: at 1.2 µM -7% | at 3.7 µM -10% | at 11.0 µM -11%
active: at 33.0 µM 80% | at 100.0 µM 97%

FC(F)(F)c1nc2nc(Cl)c(Cl)nc2n1CCCN1CCOCC1
inactive: at 1.2 µM 2% | at 3.7 µM 13% | at 11.0 µM 23% | at 33.0 µM 45% | at 100.0 µM 57%

CC(=O)Oc1ccc2c(c1)Cc1cc(N=C3C=CC(=O)O3)ccc1-2
inactive: at 1.2 µM 2% | at 3.7 µM 23%
active: at 11.0 µM 94% | at 33.0 µM 99% | at 100.0 µM 95%

O=Nc1c(NO)ccc2nn(-c3ccccc3)nc12
inactive: at 1.2 µM 5% | at 3.7 µM 35%
active: at 11.0 µM 97% | at 33.0 µM 98% | at 100.0 µM 98%
